The results in this text go back to PubChem BioAssay.

A short description of assay [1]: antimalarial activity against Dd2 strain (AID 2302;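 active means growth inhibition above 50% at the single 2 µM test dose, taken to imply half-maximal potency below 2 µM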;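 further: 0% = DMSO untreated growth and 100% = chloroquine plus artemisinin killed control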). Conditions: P. falciparum Dd2 in RBCs, LDH growth readout, 72 h; at 2 µM; hits give high values.
Assay [2] is described as follows: HepG2 cytotoxicity, primary screen, cytotoxicity control for P. falciparum antimalarial project, cell-based, ATP luminescence (AID 2303;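 active means inhibition above 50%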;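 further: 0% = DMSO wells and 100% = digitonin-killed cells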). Conditions: HepG2 viability, 24-48 h, at 10 µM, hits give high values.
For assay [3], the target named is L-lactate dehydrogenase (Plasmodium falciparum (isolate CDC / Honduras)) (UniProt Q27743). The assay can be described thus: PfLDH activity inhibition – cell lysate, 3D7 strain, counter-screen for P. falciparum growth inhibition project (AID 2304).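 Further: 0% = vehicle and 100% = reference inhibitor.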 Conditions: P. falciparum 3D7 crude extract, LDH APAD/NBT absorbance; at 2 µM; hits give high values. On the technique in general: Counterscreens check selectivity or assay interference.

The nature of assay [4]: inhibition of 3D7 malaria parasite growth – strain 3D7 (AID 2306).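 Further: 0% = DMSO wells and 100% = chloroquine plus artemisinin control wells.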 Conditions: P. falciparum 3D7 erythrocytic growth, LDH absorbance, 72 h; at 2 µM; hits give high values.
The target of assay [5] is Calcium-dependent protein kinase 1 (Plasmodium falciparum (isolate 3D7)) (UniProt P62344). The assay can be described thus: PfCDPK1 kinase inhibitors, biochemical, TCAMS library (AID 1159585; cut-off not given, nearly all actives have IC50 up to about 0.98 µM;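 further: inhibitors leave more ATP so luminescence rises with inhibition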). Conditions: recombinant PfCDPK1, Kinase-Glo ATP depletion luminescence.
Assay [6] deals with Plasmodium falciparum protein kinase 6 (PK6, PF3D7_1337100) (UniProt Q8IDW1). Briefly: PfPK6 kinase inhibitors, biochemical, TCAMS library (AID 1159586). Conditions: recombinant PfPK6, Kinase-Glo ATP depletion luminescence.
Assay [7] addresses Protein kinase 7 (PK7), Plasmodium falciparum 3D7 (PF3D7_0213400) (UniProt Q7YTF7). Briefly: inhibition of Plasmodium PK7 catalytic activity – biochemical, TCAMS antimalarial set, Kinase-Glo luminescence (AID 1159587). Conditions: recombinant PfPK7, Kinase-Glo ATP depletion luminescence. (In general: Kinase-Glo reads ATP consumption through a luciferase reaction.)
In assay [8] the target is Calcium-dependent protein kinase 4 (Plasmodium falciparum (isolate 3D7)) (UniProt Q8IBS5). Briefly: PfCDPK4 kinase inhibitors, biochemical, TCAMS library (AID 1159588; cut-off not given, nearly all actives have IC50 up to about 0.91 µM). Conditions: recombinant PfCDPK4, Kinase-Glo ATP depletion luminescence.

Values without a mark were called inactive. For part of these data: Results with a measured potency or affinity are listed apart. Activity calls are given as the source filed them. Unless noted, how the calls were made is not given here.

Chain of Calcium-dependent protein kinase 1 (Plasmodium falciparum (isolate 3D7)) (P62344 whole entry, looked up): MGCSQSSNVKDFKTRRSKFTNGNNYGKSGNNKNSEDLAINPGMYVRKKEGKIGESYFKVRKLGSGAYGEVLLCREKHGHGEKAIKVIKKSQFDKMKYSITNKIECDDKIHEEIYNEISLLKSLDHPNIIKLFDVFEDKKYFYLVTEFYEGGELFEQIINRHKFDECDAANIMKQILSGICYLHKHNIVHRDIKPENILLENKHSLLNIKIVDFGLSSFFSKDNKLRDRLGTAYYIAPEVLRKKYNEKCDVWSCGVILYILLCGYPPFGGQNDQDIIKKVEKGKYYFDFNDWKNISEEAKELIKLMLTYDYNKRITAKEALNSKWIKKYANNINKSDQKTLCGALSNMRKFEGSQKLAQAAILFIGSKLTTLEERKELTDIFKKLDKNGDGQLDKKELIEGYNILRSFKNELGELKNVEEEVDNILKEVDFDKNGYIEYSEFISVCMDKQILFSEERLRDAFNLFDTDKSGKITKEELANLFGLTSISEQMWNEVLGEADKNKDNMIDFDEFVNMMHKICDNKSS
Chain of Calcium-dependent protein kinase 4 (Plasmodium falciparum (isolate 3D7)) (Q8IBS5 whole entry, looked up): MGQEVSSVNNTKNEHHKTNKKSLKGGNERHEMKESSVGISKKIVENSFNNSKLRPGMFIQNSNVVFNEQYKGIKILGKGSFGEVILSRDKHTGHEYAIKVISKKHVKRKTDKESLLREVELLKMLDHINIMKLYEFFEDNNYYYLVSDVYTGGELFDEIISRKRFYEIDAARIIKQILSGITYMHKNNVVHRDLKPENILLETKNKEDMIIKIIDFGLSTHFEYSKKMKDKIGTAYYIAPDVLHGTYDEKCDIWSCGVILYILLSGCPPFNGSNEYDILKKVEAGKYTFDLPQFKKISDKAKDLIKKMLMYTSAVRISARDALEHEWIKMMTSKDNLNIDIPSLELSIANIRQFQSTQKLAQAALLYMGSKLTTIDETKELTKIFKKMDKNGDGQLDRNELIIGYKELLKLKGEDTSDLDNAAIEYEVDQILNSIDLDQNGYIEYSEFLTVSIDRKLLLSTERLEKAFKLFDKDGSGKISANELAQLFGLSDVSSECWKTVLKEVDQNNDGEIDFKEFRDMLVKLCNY
Chain of Protein kinase 7 (PK7), Plasmodium falciparum 3D7 (PF3D7_0213400) (Q7YTF7 1-343): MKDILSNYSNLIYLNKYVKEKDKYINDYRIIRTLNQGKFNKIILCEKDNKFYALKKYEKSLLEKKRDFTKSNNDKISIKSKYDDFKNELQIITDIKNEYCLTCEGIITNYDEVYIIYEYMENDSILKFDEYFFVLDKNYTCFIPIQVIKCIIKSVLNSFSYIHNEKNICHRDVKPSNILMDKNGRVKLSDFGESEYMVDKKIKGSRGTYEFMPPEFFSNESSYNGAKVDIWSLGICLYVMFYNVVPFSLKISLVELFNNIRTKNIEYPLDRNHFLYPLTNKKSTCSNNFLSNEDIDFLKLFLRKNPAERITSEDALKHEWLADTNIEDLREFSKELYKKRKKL
Chain of Plasmodium falciparum protein kinase 6 (PK6, PF3D7_1337100) (Q8IDW1 1-305): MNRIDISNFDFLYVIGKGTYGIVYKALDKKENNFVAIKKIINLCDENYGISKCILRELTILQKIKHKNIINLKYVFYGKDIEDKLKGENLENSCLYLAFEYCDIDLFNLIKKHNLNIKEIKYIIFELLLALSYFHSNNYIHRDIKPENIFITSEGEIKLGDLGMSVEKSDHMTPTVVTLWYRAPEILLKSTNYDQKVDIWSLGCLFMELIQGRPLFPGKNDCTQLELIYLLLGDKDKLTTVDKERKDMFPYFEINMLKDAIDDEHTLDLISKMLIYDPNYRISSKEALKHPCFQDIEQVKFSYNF
Chain of L-lactate dehydrogenase (Plasmodium falciparum (isolate CDC / Honduras)) (Q27743 whole entry, looked up): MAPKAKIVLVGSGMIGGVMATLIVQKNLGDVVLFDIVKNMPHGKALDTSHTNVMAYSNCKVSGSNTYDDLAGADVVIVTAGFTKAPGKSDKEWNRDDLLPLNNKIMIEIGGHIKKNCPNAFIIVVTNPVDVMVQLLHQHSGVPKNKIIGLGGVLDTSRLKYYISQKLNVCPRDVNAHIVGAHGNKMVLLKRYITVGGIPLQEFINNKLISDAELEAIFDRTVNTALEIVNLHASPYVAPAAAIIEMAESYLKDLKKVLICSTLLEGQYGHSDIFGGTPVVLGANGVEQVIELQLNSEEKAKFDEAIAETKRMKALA

With `Cc1ccccc1Nc1nc(NCc2ccccc2)nc2ccccc12`, the growth inhibition is 35% in assay [1] and 88% (active) in assay [4]. Also, the inhibition is 39% in assay [2] and -3% in assay [3]. Also, the outcome in assay [5], in assay [6], in assay [7] and in assay [8] was inactive.

For `COc1cc(Cc2cnc(N)nc2N)cc(OCCCCC2NC(=O)NC2=O)c1OC` (stereo not drawn), the growth inhibition in assay [1] is -1%; in assay [4], 94% (active). Further, the results for the inhibition in assay [2] and in assay [3] were 2% and -3%, respectively. In addition, the outcome in assay [5], in assay [6], in assay [7] and in assay [8] was inactive.

Regarding `COc1ccccc1NC(=S)N/N=C/c1ccc(O)cc1O`, the growth inhibition in assay [1] is 80% (active); in assay [4] it was 89% (active). Further, the inhibition in assay [2] was 35%; in assay [3], -5%. The result in assay [5], in assay [6], in assay [7] and in assay [8] was inactive.

As to `O=C(NC1CCCCC1)N(Cc1cccc(-c2ccc(CNCc3ccc4c(c3)OCO4)cc2)c1)C1CCN(Cc2ccccc2)CC1`, the growth inhibition in assay [1] was 59% (active); in assay [4], 92% (active). Moreover, the inhibition in assay [2] was 13%; in assay [3], -9%. For the same compound, the result in assay [5], in assay [6], in assay [7] and in assay [8] was inactive.

Turning to `CCc1ccc2nc(-c3ccc(F)cc3)nc(SCC(=O)Nc3sc(C)c(C)c3C#N)c2c1`, the growth inhibition in assay [1] is 5%; in assay [4], 98% (active). The figures for the inhibition in assay [2] and in assay [3] were -15% and 1%, respectively. Also, the result in assay [5], in assay [6], in assay [7] and in assay [8] was inactive.

As for `COc1ccc2ncc(Cl)c(CCN3CC[C@@H](CNCc4cc5c(cn4)OCS5)C3)c2n1`, the values for the growth inhibition in assay [1] and in assay [4] were 31% and 99% (active), respectively. The inhibition in assay [2] is 22%; in assay [3], 3%. Besides, the outcome in assay [5], in assay [6], in assay [7] and in assay [8] was inactive.

For `CCCC(=O)c1cnc2c(I)cccc2c1Nc1ccccc1C`, the growth inhibition in assay [1] was 26%; in assay [4], 90% (active). The inhibition in assay [2] was 7%; in assay [3] it was 4%. For the same compound, the outcome in assay [5], in assay [6], in assay [7] and in assay [8] was inactive.

With `CC(C)CCN1CCCN(Cc2cccc(NC(=O)c3ccc(Cl)c(Cl)c3)c2)CC1`, the values for the growth inhibition in assay [1] and in assay [4] were 13% and 92% (active), respectively. Further, the results for the inhibition in assay [2] and in assay [3] were 35% and -1%, respectively. In addition, the outcome in assay [5], in assay [6], in assay [7] and in assay [8] was inactive.

As for `Cc1ccc(F)cc1S(=O)(=O)N1CCCCC(c2ccc(C(F)(F)F)cc2)=N1`, the growth inhibition in assay [1] was 75% (active); in assay [4], 82% (active). Moreover, the values for the inhibition in assay [2] and in assay [3] were 8% and 7%, respectively. Also, the result in assay [5], in assay [6], in assay [7] and in assay [8] was inactive.

In the case of `CC(C)(C)C/C=C\c1ccc(C(=O)NCC2CC2)cc1`, the growth inhibition in assay [1] is 88% (active); in assay [4], 94% (active). The figures for the inhibition in assay [2] and in assay [3] were 0% and -2%, respectively. Also, the outcome in assay [5], in assay [6], in assay [7] and in assay [8] was inactive.

On to `Cc1cc(Nc2ccc(Oc3ccc(Cl)cc3)cc2)nc(N)n1`, for which the growth inhibition in assay [1] is 71% (active); in assay [4] it was 101% (active). The inhibition in assay [2] is 49%; in assay [3], 7%. The outcome in assay [5], in assay [6], in assay [7] and in assay [8] was inactive.

Regarding `COc1nc(NCC(C)C)nc(Oc2ccc(=O)n(Cc3ccccc3)n2)n1`, the growth inhibition in assay [1] was 93% (active); in assay [4], 97% (active). In addition, the results for the inhibition in assay [2] and in assay [3] were 1% and 5%, respectively. Further, the outcome in assay [5], in assay [6], in assay [7] and in assay [8] was inactive.

Regarding `CS(=O)(=O)NCCCNCc1ccc(-c2ccc(-c3nc4ccc(F)cc4[nH]3)s2)cc1`, the growth inhibition is 30% in assay [1] and 95% (active) in assay [4]. The inhibition was 23% in assay [2] and 1% in assay [3]. For the same compound, the result in assay [5], in assay [6], in assay [7] and in assay [8] was inactive.

For the compound `Cc1nc(N)nc(N)c1-c1ccc(Br)cc1`, the growth inhibition was 1% in assay [1] and 98% (active) in assay [4]. For the same compound, the inhibition is 46% in assay [2] and 3% in assay [3]. In addition, the result in assay [5], in assay [6], in assay [7] and in assay [8] was inactive.

With `CSc1c(CNCCCNc2cc(=O)c3ccccc3[nH]2)[nH]c2ccccc12`, the growth inhibition in assay [1] was 21%; in assay [4], 87% (active). The inhibition was 0% in assay [2] and 2% in assay [3]. In addition, the outcome in assay [5], in assay [6], in assay [7] and in assay [8] was inactive.

In the case of `CC(C)CCn1c(Sc2ccc(C#N)c([N+](=O)[O-])c2)nnc1-c1ccc(N(C)C)cc1`, the growth inhibition in assay [1] is 96% (active); in assay [4], 97% (active). Moreover, the inhibition was 11% in assay [2] and 3% in assay [3]. Also, the outcome in assay [5], in assay [6], in assay [7] and in assay [8] was inactive.

Turning to `Cc1ccccc1NC(=O)NC1CCN(CCCCCNC(=O)/C=C/c2ccc(Cl)c(Cl)c2)CC1`, the growth inhibition in assay [1] is 20%; in assay [4] it was 102% (active). Also, the inhibition is 13% in assay [2] and -6% in assay [3]. Further, the result in assay [5], in assay [6], in assay [7] and in assay [8] was inactive.

Regarding `O=C(C=Cc1ccc(Cl)c(Cl)c1)NCCCCCN1CCC(CCNS(=O)(=O)c2ccc(Br)cc2)CC1`, the growth inhibition is -1% in assay [1] and 91% (active) in assay [4]. Besides, the inhibition in assay [2] was 58% (active); in assay [3], 5%. Further, the outcome in assay [5], in assay [6], in assay [7] and in assay [8] was inactive.

As to `O=C1COC(c2ccccc2)(c2ccccc2)CN1CC1CCN(Cc2ccc(O)cc2Cl)C1` (stereo not drawn), the growth inhibition in assay [1] was 81% (active); in assay [4], 85% (active). The inhibition in assay [2] was 53% (active); in assay [3], 2%. Further, the result in assay [5], in assay [6], in assay [7] and in assay [8] was inactive.

As to `CC(CN1CCN(C)CC1)C(=O)Nc1ccc(-c2ccc(-c3nc4ccccc4[nH]3)s2)cc1` (stereo not drawn), the growth inhibition in assay [1] is 79% (active); in assay [4], 100% (active). The inhibition in assay [2] was 5%; in assay [3], 4%. Besides, the result in assay [5], in assay [6], in assay [7] and in assay [8] was inactive.

As for `CCN(CC)CCN(Cc1ccc(-c2ccc(Cl)s2)cc1)C(=O)Cn1c(CCc2cccc(F)c2F)nc(=O)c2ccccc21`, the growth inhibition in assay [1] was 27%; in assay [4], 96% (active). In addition, the figures for the inhibition in assay [2] and in assay [3] were 24% and -4%, respectively. The outcome in assay [5], in assay [6], in assay [7] and in assay [8] was inactive.

What is called inhibition is the relative decrease from the control value, in per cent.
